Experimental data reported in the supplement of paper PMC9262897, “Low-cost anti-mycobacterial drug discovery using engineered E. coli” (Nature Communications, 2022).
Where a name gives a salt, the structure may show the parent alone. ± gives the standard deviation of the averaged measurements.

Legend:
Experiment in all cases: growth (OD600 after 10 h); higher = more growth (less inhibition)
[1] = tested on: E. coli TESEC Alr+ wild-type control; conditions: compound 0.1 mM; raw OD600 reference: median of DMSO wells 0.241, cell-free background 0.041
Procedure: (§1)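 TESEC Mtb Alr E. coli, or the Alr+ wild-type control, in 384-well plates with Prestwick library compounds at 0.1 mM and 1% DMSO, across arabinose induction levels of 1E3 to 1E7 nM. Growth is read as OD600 after 10 h at 37 °C in triplicate biological replicates.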

E. coli TESEC Mtb Alr [2] = conditions: compound 0.1 mM
Procedure: as §1

E. coli TESEC Mtb Asd = conditions: compound 0.1 mM
Procedure: (§2)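 TESEC E. coli strains in which the native enzyme is deleted and replaced by arabinose-inducible Mtb Asd, DapB, CysH or TrpD, each grown in its selective medium. Strains were screened against the Prestwick library at 0.1 mM and 1% DMSO in 384-well format at low and high arabinose induction. Growth is read as OD600 after 10 h in triplicate.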

E. coli TESEC Mtb DapB = conditions: compound 0.1 mM
Procedure: as §2

[3] = tested on: E. coli TESEC Alr+ wild-type control; conditions: compound 0.1 mM; raw OD600 reference: median of DMSO wells 0.49, cell-free background 0.052
Procedure: (§3)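 TESEC Mtb Alr E. coli (ΔaraC ΔtolC ΔentC Δalr ΔdadX, arabinose-inducible Mtb Alr) or the Alr+ wild-type control strain, grown in defined M9-fructose medium without D-alanine in 96-well plates with Prestwick library compounds at 0.1 mM and 1% DMSO. Low Alr induction is 0.1 µM arabinose and high induction is 10 mM arabinose.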

E. coli TESEC Mtb Alr [4] = conditions: compound 0.1 mM; remark: listed apart in the source
Procedure: as §3

[5] = arabinose 1000 nM, raw OD600 reference: median of DMSO wells 0.294, cell-free background 0.041
[6] = arabinose 10000 nM, raw OD600 reference: median of DMSO wells 0.264, cell-free background 0.041
[7] = arabinose 100000 nM, raw OD600 reference: median of DMSO wells 0.201, cell-free background 0.041
[8] = arabinose 1000000 nM, raw OD600 reference: median of DMSO wells 0.193, cell-free background 0.041
[9] = arabinose 10000000 nM, raw OD600 reference: median of DMSO wells 0.146, cell-free background 0.041
[10] = arabinose induction (level): High, raw OD600 reference: median of DMSO wells 0.331, cell-free background 0.041
[11] = arabinose induction (level): Low, raw OD600 reference: median of DMSO wells 0.417, cell-free background 0.041
[12] = arabinose induction (level): High, raw OD600 reference: median of DMSO wells […], cell-free background 0.041
[13] = arabinose induction (level): Low, raw OD600 reference: median of DMSO wells 0.227, cell-free background 0.041
[14] = arabinose 100 nM, raw OD600 reference: median of DMSO wells 0.413, cell-free background 0.052
[15] = arabinose 10000000 nM, raw OD600 reference: median of DMSO wells […], cell-free background 0.052

| Structure (SMILES) | growth [1] | growth (E. coli TESEC Mtb Alr [2]; [5]) | growth (E. coli TESEC Mtb Alr [2]; [6]) | growth (E. coli TESEC Mtb Alr [2]; [7]) | growth (E. coli TESEC Mtb Alr [2]; [8]) | growth (E. coli TESEC Mtb Alr [2]; [9]) | growth (E. coli TESEC Mtb Asd; [10]) | growth (E. coli TESEC Mtb Asd; [11]) | growth (E. coli TESEC Mtb DapB; [12]) | growth (E. coli TESEC Mtb DapB; [13]) | growth [3] | growth (E. coli TESEC Mtb Alr [4]; [14]) | growth (E. coli TESEC Mtb Alr [4]; [15]) |
| --- | --- | --- | --- | --- | --- | --- | --- | --- | --- | --- | --- | --- | --- |
| CC(C(=O)O)c1cccc(Oc2ccccc2)c1 (stereo unspecified) [Fenoprofen calcium salt dihydrate] | 0.22 ± 0.0072 | 0.267 ± 0.013 | 0.266 ± 0.0086 | 0.147 ± 0.0054 | 0.192 ± 0.0067 | 0.134 ± 0.0015 | 0.361 ± 0.075 | 0.322 ± 0.042 | 0.205 ± 0.01 | 0.192 ± 0.014 | 0.489 ± 0.089 | 0.397 ± 0.009 | 0.255 ± 0.0093 |
| CN1C(C(=O)Nc2ccccn2)=C(O)c2sccc2S1(=O)=O [Tenoxicam] | 0.195 ± 0.0081 | 0.238 ± 0.0097 | 0.223 ± 0.0086 | 0.212 ± 0.0097 | 0.152 ± 0.0064 | 0.139 ± 0.0027 | 0.281 ± 0.11 | 0.223 ± 0.01 | 0.185 ± 0.0085 | 0.18 ± 0.0088 | 0.493 ± 0.051 | 0.375 ± 0.05 | 0.277 ± 0.01 |
| NS(=O)(=O)c1cc(C(=O)O)c(NCc2ccco2)cc1Cl [Furosemide] | 0.244 ± 0.0029 | 0.303 ± 0.0075 | 0.2547 ± 0.00051 | 0.242 ± 0.024 | 0.18 ± 0.0021 | 0.148 ± 0.0056 | 0.353 ± 0.011 | 0.408 ± 0.054 | 0.181 ± 0.0028 | 0.194 ± 0.0081 | 0.613 ± 0.019 | 0.406 ± 0.012 | 0.353 ± 0.014 |
| NC(CO)C(=O)NNCc1ccc(O)c(O)c1O (stereo unspecified) [Benserazide hydrochloride] | 0.0616 ± 0.0013 | 0.246 ± 0.0069 | 0.224 ± 0.0028 | 0.205 ± 0.033 | 0.0994 ± 0.0023 | 0.124 ± 0.0056 | 0.186 ± 0.018 | 0.186 ± 0.0073 | 0.185 ± 0.023 | 0.227 ± 0.024 | 0.465 ± 0.036 | 0.337 ± 0.069 | 0.148 ± 0.03 |
| Cc1nc2n(c(=O)c1CCN1CCC(c3noc4cc(F)ccc34)CC1)CCCC2 [Risperidone] | 0.237 ± 0.0077 | 0.305 ± 0.007 | 0.269 ± 0.014 | 0.175 ± 0.016 | 0.18 ± 0.0097 | 0.146 ± 0.0055 | 0.183 ± 0.032 | 0.315 ± 0.073 | 0.201 ± 0.024 | 0.261 ± 0.019 | 0.47 ± 0.027 | 0.397 ± 0.014 | 0.305 ± 0.023 |
| C[N+](C)(C)CCOC(N)=O [Carbachol] | 0.251 ± 0.0053 | 0.309 ± 0.014 | 0.284 ± 0.02 | 0.177 ± 0.0065 | 0.186 ± 0.006 | 0.164 ± 0.0027 | 0.475 ± 0.0086 | 0.438 ± 0.051 | 0.194 ± 0.0084 | 0.26 ± 0.028 | 0.492 ± 0.011 | 0.409 ± 0.023 | 0.364 ± 0.014 |
| COc1ccc2c(c1)N(C[C@H](C)CN(C)C)c1ccccc1S2 [Methotrimeprazine maleat salt] | 0.187 ± 0.0042 | 0.25 ± 0.015 | 0.274 ± 0.015 | 0.2 ± 0.0049 | 0.139 ± 0.0095 | 0.179 ± 0.002 | 0.131 ± 0.0046 | 0.2312 ± 0.0023 | 0.1934 ± 0.0013 | 0.211 ± 0.012 | 0.477 ± 0.023 | 0.402 ± 0.0072 | 0.282 ± 0.02 |
| COc1ccc(/C=C/C(=O)Nc2ccccc2C(=O)O)cc1OC [Tranilast] | 0.171 ± 0.0022 | 0.245 ± 0.0071 | 0.27 ± 0.0085 | 0.134 ± 0.011 | 0.104 ± 0.002 | 0.126 ± 0.0016 | 0.218 ± 0.032 | 0.279 ± 0.082 | 0.204 ± 0.035 | 0.178 ± 0.011 | 0.452 ± 0.0089 | 0.308 ± 0.12 | 0.15 ± 0.012 |
| CCCCC(CC)CNC(=N)NC(=N)NCCCCCCNC(=N)NC(=N)NCC(CC)CCCC (stereo unspecified) [Alexidine dihydrochloride] | 0.0519 ± 0.0017 | 0.0821 ± 0.0028 | 0.0849 ± 0.0013 | 0.0842 ± 0.0022 | 0.0553 ± 0.0016 | 0.0814 ± 0.004 | 0.0536 ± 0.00095 | 0.0584 ± 0.0047 | 0.0749 ± 0.029 | 0.071 ± 0.014 | 0.0485 ± 0.0022 | 0.0695 ± 0.012 | 0.0779 ± 0.013 |
| CN1CCN(CCCN2c3ccccc3Sc3ccc(Cl)cc32)CC1 [Prochlorperazine dimaleate] | 0.04087 ± 0.00015 | 0.041 ± 0.00045 | 0.03943 ± 0.00025 | 0.0418 ± 0.00082 | 0.0404 ± 0.0023 | 0.0433 ± 0.00072 | 0.059 ± 0.0069 | 0.166 ± 0.025 | 0.156 ± 0.021 | 0.139 ± 0.0076 | 0.04753 ± 0.00025 | 0.287 ± 0.21 | 0.0531 ± 0.0013 |
| COc1ccccc1Oc1c(NS(=O)(=O)c2ccc(C(C)(C)C)cc2)nc(-c2ncccn2)nc1OCCO [Bosentan] | 0.227 ± 0.0037 | 0.253 ± 0.0068 | 0.269 ± 0.014 | 0.276 ± 0.011 | 0.103 ± 0.0025 | 0.147 ± 0.0018 | 0.253 ± 0.045 | 0.335 ± 0.065 | 0.177 ± 0.022 | 0.247 ± 0.051 | 0.544 ± 0.091 | 0.417 ± 0.0042 | 0.237 ± 0.015 |
| CCCCCCCCCCCCCCCC[N+](C)(C)CCN(Cc1ccc(OC)cc1)c1ncccn1 [Thonzonium bromide] | 0.0453 ± 0.0014 | 0.08477 ± 0.00045 | 0.0958 ± 0.0043 | 0.0909 ± 0.0047 | 0.0447 ± 0.003 | 0.0932 ± 0.0021 | 0.0571 ± 0.0024 | 0.059 ± 0.0013 | 0.05637 ± 0.00046 | 0.0589 ± 0.002 | 0.0464 ± 0.00035 | 0.226 ± 0.15 | 0.112 ± 0.01 |
